Hits are enriched below; roughly 12% of the tested compounds scored in any of these assays.
NS1 inh – blocks influenza NS1 protein function; hit rate 0.4% among 270,000; Potency, µM (doses to about 46.1 µM), inactives show at the top dose activity, positive = more growth; AID 2326; calls by dose curve; note: actives are rising curves; nearly all actives have a fitted effect of over 50% in size
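Compounds were scored for reversing the slow growth caused by influenza A NS1 in S. cerevisiae, measured by optical density at 600 nm. Assay medium contained 2% galactose at pH 6.0; NS1-free yeast of the same strain were the positive control.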
SARS PLP yeast – inhibitors of SARS-CoV papain-like protease in yeast | Potency, µM (highest dose often 32.9 µM), inactives show at the top dose activity, positive = growth rescue, most hits filed as activators | hit rate 0.19% among 330,000 | S. cerevisiae expressing SARS-CoV PLpro, growth rescue; calls by dose curve; note: 0% is about no effect; nearly all actives have a fitted effect of over 55% in size
AMA1-RON2 inh – disrupts binding of P. falciparum AMA1 to RON2. AlphaScreen AMA1-biotinylated RON2 peptide binding. hit rate 0.2% among 360,000. Potency, µM (doses to about 58.2 µM), for inactives: at the highest dose activity change, negative = inhibition, hits mostly inhibitors;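 note: 0% = vehicle wells and -100% = peptide control; nearly all actives have a fitted effect of over 45% in size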
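AMA1 (3D7) with his tag at 25 nM final met compounds first, then biotinylated RON2 peptide at 25 nM; detection used donor plus acceptor beads, 10 µg/mL apiece, read by AlphaScreen after 30 min at room temperature.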
HCV inhibitor – inhibitors of hepatitis C virus infection. Huh7.5.1 HCVcc-Cre infection, luciferase reporter, 44 h. Potency, µM (doses to about 41.8 µM), inactives show at the top dose activity change, negative = inhibition, hits mostly inhibitors. hit rate 3.4% among 340,000. AID 651820; note: % is set by controls: 0 for no effect and ±100 for the full control effect
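A cell-based infection assay in which seeded cells (1,000 per well) receive test compound after 4 h, are inoculated with HCVcc-Cre at approximately 0.5 moi, and are incubated 44 h before luminescence detection.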
Pf growth 48h – inhibits P. falciparum growth in the first generation, 48 h | P. falciparum luciferase growth in erythrocytes, 48 h | Potency, µM (top dose mostly 28.7 µM), for inactives: top-dose activity change, negative = inhibition, usual class: inhibitors | hit rate 5.9% among 310,000; note: % is set by controls: 0 for no effect and ±100 for the full control effect
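Luciferase-expressing P. falciparum in infected erythrocytes (2% hematocrit, 0.1% parasitemia final) in RPMI 1640/0.5% Albumax were exposed to compound for 48 hours at 37 C, 5% CO2; growth read as luminescence.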
Pf growth 96h – P. falciparum growth inhibition at 96 hours; Potency, µM (doses to about 28.7 µM), for inactives: top-dose activity change, negative = inhibition, usual class: inhibitors; P. falciparum luciferase reporter growth, 96 h; AID 504834; hit rate 6.9% among 320,000; note: % is set by controls: 0 for no effect and ±100 for the full control effect
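Cell-based qHTS: luciferase-tagged P. falciparum in erythrocytes (2% hematocrit, 0.05% parasitemia final) incubated with compounds for 96 hours, 37 C, 5% CO2; luciferase detection reagent then added and luminescence measured.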
An asterisk follows results filed as active; ? = inconclusive; . = no result given; [ ] = another dose, or the depositor's remark. Unless noted, calls come from the whole dose curve; as a rule, active = well fitted curve in the direction sought with a large enough effect; inconclusive = small, poorly fitted or top-dose-only effect, or another doubt; inactive = no such curve, though single readings can be large; an effect the other way counts as inactive or inconclusive. Potency is the fitted concentration of half-maximal effect.

SMILES | NS1 inh | SARS PLP yeast | AMA1-RON2 inh | HCV inhibitor | Pf growth 48h | Pf growth 96h
O=C(O)c1nn(CC(=O)N2CCN(S(=O)(=O)c3ccc(Cl)cc3)CC2)c(=O)c2ccccc12 | -2% | 0% | 0% | 6% | 0% | 78%
CCCCNC(=O)CC1N=C2c3ccccc3N=C(SCC(=O)Nc3cccc(C)c3)N2C1=O (configuration not stated) | 11% | 3% | -11% | -6% | 1.9µM* | 2.6µM*
COc1ccc(NC(=O)c2ocnc2C)cc1OC | 5% | -6% | 5% | 18% | 35% | 40%
Cc1ccc2c(CN3CCN(c4ccccc4)CC3)cc(=O)oc2c1 | . | . | 5% | . | . | .
Nc1cccnc1Oc1ccc(F)cc1 | -1% | -1% | -3% | 4% | 1% | 18%
COC(=O)C(Cc1ccccc1)OS(N)(=O)=O (configuration not stated) | -4% | 3% | 28% | 30% | 78% | -20%
Cc1ccccc1-c1nc(CN2CCCC(C(=O)NCc3cccnc3)C2)c(C)o1 (configuration not stated) | -5% | -2% | 3% | ? | ? | 102%
C/C(=N/NC(N)=S)c1ccc(Br)s1 | -2% | -1% | 82% | ? | 15µM* | -3%
Cc1ccc(N(Cc2ccc(C(=O)NCCSc3ccccn3)cc2)S(C)(=O)=O)cc1C | 3% | -12% | -6% | 2% | ? | 0.74µM*
O=S(=O)(NN=C1CCCCCC1)c1ccccc1 | 12% | 0% | 6% | -4% | 13% | 52%
COC(=O)c1ccccc1NC(=O)c1ccc(COc2ccc(C)c(C)c2)o1 | 24% | -1% | 6% | -26% | ? | 106%
CCCc1cc(=O)oc2cc(C)cc(OC(C)C(=O)N[C@@H](Cc3c[nH]c4ccccc34)C(=O)O)c12 (some centres not stated) | ? | -1% | 8% | 8% | 14% | 47%
CC(C)c1ccc(CNCCCSc2ncccn2)cc1 | 9% | -1% | 55% | 9% | 5% | 13µM*
O=C(CC1COc2ccccc2O1)NCc1ccccc1 (configuration not stated) | -1% | -6% | -4% | 14% | -11% | .
Cn1c(Sc2ccc(Cl)cc2)c(C=O)c2ccccc21 | -18% | -20% | 14% | 10µM* | 12µM* | ?
COc1cc2[nH]c(=S)nc(NCc3cccs3)c2cc1OC | . | -1% | 77% | 25µM* | ? | 5%
CCOc1ccc2nc(SCC(=O)N3CCCCCC3)c(C#N)cc2c1 | -24% | -2% | 3% | 7.9µM* | ? | 46%
CCn1cnc2sc(C(=O)Oc3cccc(C)c3)c(C)c2c1=O | . | -9% | 0% | 1.4µM* | 146% | ?
COc1ccc([N+](=O)[O-])cc1N/C(=N/S(=O)(=O)c1ccccc1)c1ccccc1 | . | -1% | -26% | -14% | -28% | -1%
O=C(NC1C2CC3CC(C2)CC1C3)C1CCCCC1 (configuration not stated) | -9% | -1% | 24% | 21% | 35% | -18%
CCCC(=O)Nc1nc(C)c(-c2csc(Nc3ccccc3OC)n2)s1 | 10% | ? | 17% | ? | ? | 13µM*
CCOc1ccc(-c2cc(C)[n+](CCN3CCOCC3)c(-c3ccc(OCC)cc3)c2)cc1 | 4% | 0% | -14% | -17% | 0.66µM* | 0.37µM*
CCOc1ccc2nc(C)cc(Nc3ccc(N4CCOCC4)cc3)c2c1 | -2% | ? | . | 1%[0.335 µM] | 2.1µM* | 2.6µM*
COc1ccc(-c2ccccc2NC(=O)C2CCCN(Cc3ccc(C)o3)C2)cc1 (configuration not stated) | 12% | 2% | -14% | -29% | ? | ?
COc1ccccc1N1CCN(/N=C\c2sccc2C)CC1 | . | 0% | 13µM* | -5% | 49% | ?
SMILES | NS1 inh | SARS PLP yeast | AMA1-RON2 inh | HCV inhibitor | Pf growth 48h | Pf growth 96h
O=C(Nc1cccc(Cl)c1)N1CCSc2cc(Cl)ccc21 | -57% | -16% | -12% | ? | ? | 13µM*
CC(C)N(Cc1nc(-c2ccc(Cl)cc2)no1)C(=O)C(c1ccccc1)c1ccccc1 | 12% | -15% | -9% | -16% | . | 8.3µM*
Cn1cccc1-c1cc(C(=O)N/N=C/c2ccc(Cl)cc2)[nH]n1 | 5% | -16% | 9% | ? | -23% | 492%
O=c1[nH]c(CN2CCN(c3ccc(O)cc3)CC2)nc2scc(-c3ccc(Cl)cc3)c12 | ? | -4% | 16% | 6.3µM* | 3.7µM* | ?
COCCCn1c2nc3ccccc3nc2c2c(=O)n(-c3ccccc3OC)cnc21 | -9% | 3% | -4% | 3% | 7% | 8%
COc1ccc(O)c(CN2CCCC(N3CCc4ccccc4C3)C2)c1 (configuration not stated) | 8% | 5% | 23% | -8% | 12µM* | ?
Cc1oc(=O)oc1CN1CCN(c2cc3c(cc2F)c(=O)c(C(=O)O)c2n3C(C)S2)CC1 (configuration not stated) | . | . | . | . | 2.4µM* | 1.7µM*
Cc1cccc(N2CCN(C(=O)CCC(=O)N3CCOc4ccc(Cl)cc43)CC2C)c1 (configuration not stated) | -50% | -6% | -29% | ? | -6% | 9.3µM*
COc1ccccc1CNC(=O)COC(=O)c1n[nH]c2ccccc12 | -4% | 4% | -21% | ? | . | ?
Cc1cccc(NC(=O)C(C)Sc2nc3ccccc3c(=O)n2CCCN2CCOCC2)c1 (configuration not stated) | . | -1% | 0% | ? | 13µM* | 8.3µM*
O=C(NCCCCc1ccccc1)NC[C@@H]1CC[C@@H](Cc2ccc(-c3ccccc3)cc2)O1 | . | -27% | 2% | ? | . | .
Cc1nc2ccc(NS(=O)(=O)c3cccc([N+](=O)[O-])c3)cc2s1 | . | -1% | -6% | 11µM* | . | .
O=C1NC(=S)N/C1=C/c1cc([N+](=O)[O-])ccc1O | 5% | 7% | 17% | -20% | . | 28%
COc1ccccc1N(Cc1ccccc1)S(=O)(=O)c1cccc(C(=O)Nc2ccc(C)cn2)c1 | . | 3% | 3% | ? | 4.1µM* | 1.9µM*
COc1ccc(N(C)C(=O)c2ccc3c(c2)nnn3C)cc1 | 0% | 0% | 12% | 11% | -4% | 4%
Cc1ccc(N(C)S(=O)(=O)c2cccc(C(=O)Nc3ccc(C)cn3)c2)cc1 | . | -2% | 20% | ? | 2.1µM* | 5.2µM*
O=C1/C(=C/c2ccccc2)NC(=S)N1C(c1ccccc1)c1ccccc1 | 10% | 2% | 61% | ? | 12µM* | .
COc1ccc(O)c(/C=N/NC(=S)NCCc2ccccc2)c1 | 2% | -1% | 52% | ? | 2.6µM* | ?

Screening results from PubChem.
